Inconclusive results are not listed. Active and inactive are the calls of the source. Unless noted, calls follow the shape of the full dose curve.
Experiments:
[1] = target: Gonadotropin-releasing hormone receptor (Homo sapiens) (UniProt P30968); assay: Human gonadotropin-releasing hormone receptor (GnRHR) small molecule agonists, calcium flux assay in GnRHR-HEK293 cells (AID 1920063); also: nearly all actives have a fitted effect of over 35% in size
Summary of the method: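 Fluorescence kinetics (480 nm excitation, 540 nm emission; 3 min, 1 s steps) report calcium mobilisation in human GnRHR-HEK293 cells in agonist mode. Dye incubation: 1 h, 37 C.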

[2] = target: KiSS-1 receptor (Homo sapiens) (UniProt Q969F8); assay: Human kisspeptin (KISS1R) small molecule agonists, calcium flux assay in KISS1R-HEK293 cells (AID 1920064; active = well fitted activation curve with a large enough effect in the repeat runs)
Summary of the method: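 Measures KISS1R agonism through calcium-sensitive dye fluorescence in stably transfected HEK293 cells, read for 3 min after pin-tool compound delivery; 15-point titrations in triplicate.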

[3] = G protein-coupled receptor (GPCR) small molecule agonists, calcium flux assay: HEK293 wild type cell line counter screen (AID 1920065)
Summary of the method: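 Readout: fluorescence at 480 nm excitation/540 nm emission, sampled at 1 s intervals for 3 min. Cells had been cultured 18 h, then dye-loaded 1 h at 37 C before compound or ATP addition.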

[4] = p53 small molecule agonists, cell-based qHTS assay with human liver microsomes (AID 1963577);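 also: p53 response element beta-lactamase reporter cells with liver microsomes plus NADPH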
Summary of the method: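 p53RE-bla cells; 5 h settle, 37 C/5% CO2; cpd + HLM 0.5 mg/mL + NADPH 0.5 mg/mL (final); 16 h 37 C; LiveBLAzer 2 h RT dark; fluorescence readout.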

[5] = p53 small molecule agonists, cell-based qHTS assay with rat liver microsomes (AID 1963578)
Summary of the method: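 Rat liver microsome activation: microsomes 0.5 mg/mL, NADPH 0.5 mg/mL final; p53RE-bla cells, 16 h 37 C; LiveBLAzer readout, 2 h RT dark.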

[6] = p53 small molecule agonists, cell-based qHTS assay with human liver microsomes: qHTS cell viability counter screen (AID 1963579); also: nearly all actives have a fitted effect of over 45% in size; also: potency is read from the fitted curve at half-maximal effect
Summary of the method: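 Luminescent CellTiter-Glo read-out, 30 min at room temperature, gauged cytotoxicity in p53RE-bla cells exposed 16 h at 37 C to DMSO-dissolved compounds with metabolic activation by human liver microsomes and NADPH, each 0.5 mg/mL final.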

[7] = p53 small molecule agonists, cell-based qHTS assay with rat liver microsomes: qHTS cell viability counter screen (AID 1963580); also: nearly all actives have a fitted effect of over 45% in size; also: potency is read from the fitted curve at half-maximal effect
Summary of the method: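 Viability is assessed in parallel with the p53 reporter read: HCT-116 p53RE-bla cells receive compounds plus rat microsomes and NADPH (0.5 mg/mL final apiece), incubate 16 h at 37 C, and then CellTiter-Glo luminescence is recorded.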

[8] = p53 small molecule agonists, cell-based qHTS assay: qHTS cell viability counter screen (AID 1963581); also: nearly all actives have a fitted effect of over 45% in size; also: potency is read from the fitted curve at half-maximal effect
Summary of the method: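 In the same plates used for the p53 bla reporter, HCT-116 cells given compounds for 16 h at 37 C received CellTiter-Glo; luminescence was recorded 30 min later at room temperature.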

[9] = target: D(2) dopamine receptor (Homo sapiens) (UniProt P14416); assay: Dopamine D2 receptor (DRD2) small molecule agonists, cell-based qHTS assay (AID 1963594); also: nearly all actives have a fitted effect of over 35% in size
Summary of the method: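 HEK293 cells stably expressing human DRD2, pre-treated with PDE inhibitor Ro20-1724 (0.1 mM final) and compound 10 min at room temperature, then stimulated with NKH477 (200nM […]) for 30 min. cAMP read by HTRF (665/620 nm).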

[10] = target: 5-hydroxytryptamine receptor 2A (Homo sapiens) (UniProt P28223); assay: 5-hydroxytryptamine receptor 2A (HTR2A) small molecule agonists, cell-based qHTS assay (AID 1963587); also: nearly all actives have a fitted effect of over 30% in size
Summary of the method: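 CHO cells stably expressing human HTR2A, plated 18 h, loaded with calcium dye 1 h at 37 C. Agonist mode: compounds added and intracellular calcium fluorescence recorded kinetically for 2 min at 1 sec intervals.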

[11] = target: Muscarinic acetylcholine receptor M1 (Homo sapiens) (UniProt P11229); assay: Cholinergic receptor muscarinic 1 (CHRM1) small molecule antagonists, cell-based qHTS assay (AID 1963588); also: nearly all actives have a fitted effect of over 40% in size; also: potency is read from the fitted curve at half-maximal effect
Summary of the method: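 CHRM1-CHO calcium-flux assay, antagonist mode. Cells were seeded 18 h, dye-loaded 1 h at 37 C and given compound for 5 min at RT, then acetylcholine was added at 50nM. FDSS fluorescence was read 3 min; 15 concentrations, three runs.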

[12] = target: Muscarinic acetylcholine receptor M1 (Homo sapiens) (UniProt P11229); assay: Cholinergic receptor muscarinic 1 (CHRM1) small molecule agonists, cell-based qHTS assay (AID 1963589); also: nearly all actives have a fitted effect of over 35% in size
Summary of the method: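 Each compound was tested at 15 concentrations across three independent runs on dye-loaded CHO cells stably expressing human CHRM1, reading intracellular calcium fluorescence kinetically at 1 sec intervals.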

[13] = cAMP Responsive Elements (CRE) small molecule agonists, cell-based qHTS assay (AID 1963590)
Summary of the method: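 Cell line: CRE-bla HEK 293T; medium DMEM/10% dialyzed FBS/0.1 mM NEAA/1 mM pyruvate/25 mM HEPES; 3 h compound exposure; beta-lactamase FRET readout after 2 h substrate loading at RT.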

[14] = cAMP Responsive Elements (CRE) small molecule antagonists, cell-based qHTS assay (AID 1963591; active = well fitted inhibition curve with a large enough effect in the signal ratio in the repeat runs, not every such curve was filed as active; the % refers to the signal ratio)
Summary of the method: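 Inhibition of NKH477-driven (0.25 uM final) CRE-beta-lactamase signal in HEK293T cells, 3 h compound exposure at 37 °C, detected by FRET substrate fluorescence.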

[15] = p53 small molecule agonists, cell-based qHTS assay (AID 1963582; active = well fitted activation curve with a large enough effect in the signal ratio in the repeat runs, not every such curve was filed as active; the % refers to the signal ratio)
Summary of the method: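 Compounds are pin-transferred in DMSO onto p53RE-bla cells and incubated 16 h at 37 C. The B/G FRET beta-lactamase substrate is then applied for 2 h at RT and fluorescence recorded.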

[16] = target: 5-hydroxytryptamine receptor 2A (Homo sapiens) (UniProt P28223); assay: 5-hydroxytryptamine receptor 2A (HTR2A) small molecule antagonists, cell-based qHTS assay (AID 1963586); also: nearly all actives have a fitted effect of over 45% in size
Summary of the method: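 Antagonist-mode intracellular calcium assay: DOI (4 nM) added after 5 min compound pre-incubation at room temperature to dye-loaded HTR2A-CHO cells. Fluorescence followed for 3 min, sampled every second.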

[17] = target: Beta-2 adrenergic receptor (Homo sapiens) (UniProt P07550); assay: Adrenergic beta2 receptor (ADRB2) small molecule antagonists, cell-based qHTS assay (AID 1963592); also: series mostly up to about 92 µM; nearly all actives have a fitted effect of over 50% in size
Summary of the method: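 Cells (CHO, stable ADRB2 overexpression) incubated 18-20hr at 37C; compounds added from DMSO; agonist mix (1nM isoproterenol, 100uM IBMX, 25uM Ro-20-1724) added; 0.5hr RT; d2-cAMP and anti-cAMP-cryptate added; 1hr RT; 665/615 nm read.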

[18] = target: D(2) dopamine receptor (Homo sapiens) (UniProt P14416); assay: Dopamine D2 receptor (DRD2) small molecule antagonists, cell-based qHTS assay (AID 1963595; active = well fitted inhibition curve with a large enough effect in the signal ratio in the repeat runs, with a control signal flat; the % refers to the signal ratio)
Summary of the method: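 DRD2-HEK293; 0.1 mM Ro20-1724; cpd 10 min RT; NKH477 200 nM + quinpirole 12 nM, 30 min RT; HTRF cAMP (cAMP-d2/anti-cAMP cryptate), 665/620 nm ratio after 1 h.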

[19] = target: Beta-2 adrenergic receptor (Homo sapiens) (UniProt P07550); assay: Adrenergic beta2 receptor (ADRB2) small molecule agonists, cell-based qHTS assay (AID 1963593);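 also: CHO cells stably overexpressing human ADRB2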
Summary of the method: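 CHO cells stably over-expressing ADRB2 were plated overnight at 37C, then dosed with compounds plus a stimulation mix containing 100uM IBMX and 25uM Ro-20-1724 for 0.5hr at room temperature. cAMP was measured by HTRF competition, 1hr.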
% is scaled to controls: 0 for no effect and ±100 for the full control effect.

Chain of Muscarinic acetylcholine receptor M1 (Homo sapiens) (P11229 whole entry, looked up): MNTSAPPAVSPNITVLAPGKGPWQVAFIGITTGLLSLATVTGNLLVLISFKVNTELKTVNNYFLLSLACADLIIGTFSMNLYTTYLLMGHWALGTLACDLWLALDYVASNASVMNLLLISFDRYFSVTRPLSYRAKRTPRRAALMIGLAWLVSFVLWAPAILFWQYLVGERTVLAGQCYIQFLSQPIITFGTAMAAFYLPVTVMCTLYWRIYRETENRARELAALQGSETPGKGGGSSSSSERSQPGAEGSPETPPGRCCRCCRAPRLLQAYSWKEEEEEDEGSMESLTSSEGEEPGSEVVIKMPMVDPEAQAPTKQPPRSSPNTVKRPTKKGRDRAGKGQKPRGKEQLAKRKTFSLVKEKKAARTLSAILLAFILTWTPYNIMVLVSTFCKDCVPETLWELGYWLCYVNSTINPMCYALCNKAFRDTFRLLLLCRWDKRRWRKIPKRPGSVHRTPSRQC
Chain of 5-hydroxytryptamine receptor 2A (Homo sapiens) (P28223 whole entry, looked up): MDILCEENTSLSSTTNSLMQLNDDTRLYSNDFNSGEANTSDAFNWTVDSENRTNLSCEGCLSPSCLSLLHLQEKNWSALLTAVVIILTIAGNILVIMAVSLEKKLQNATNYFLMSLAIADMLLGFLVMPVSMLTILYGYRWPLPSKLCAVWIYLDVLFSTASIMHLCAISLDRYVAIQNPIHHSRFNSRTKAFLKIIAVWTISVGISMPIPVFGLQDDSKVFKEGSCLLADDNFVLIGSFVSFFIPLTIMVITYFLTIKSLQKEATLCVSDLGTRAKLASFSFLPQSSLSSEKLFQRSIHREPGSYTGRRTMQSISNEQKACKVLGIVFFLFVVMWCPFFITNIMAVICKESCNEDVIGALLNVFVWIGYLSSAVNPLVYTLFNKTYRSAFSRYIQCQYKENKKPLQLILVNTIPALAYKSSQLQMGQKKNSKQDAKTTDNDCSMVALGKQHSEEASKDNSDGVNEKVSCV
Chain of Gonadotropin-releasing hormone receptor (Homo sapiens) (P30968 whole entry, looked up): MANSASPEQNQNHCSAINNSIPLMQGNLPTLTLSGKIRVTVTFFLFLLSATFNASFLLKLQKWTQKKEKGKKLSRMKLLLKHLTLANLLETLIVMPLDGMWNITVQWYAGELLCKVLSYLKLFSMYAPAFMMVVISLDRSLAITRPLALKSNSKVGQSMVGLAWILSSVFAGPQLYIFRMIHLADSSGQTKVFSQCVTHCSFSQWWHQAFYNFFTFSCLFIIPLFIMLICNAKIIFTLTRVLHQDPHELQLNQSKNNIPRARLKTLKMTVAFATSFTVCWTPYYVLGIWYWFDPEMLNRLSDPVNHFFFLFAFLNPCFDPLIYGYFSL
Chain of KiSS-1 receptor (Homo sapiens) (Q969F8 whole entry, looked up): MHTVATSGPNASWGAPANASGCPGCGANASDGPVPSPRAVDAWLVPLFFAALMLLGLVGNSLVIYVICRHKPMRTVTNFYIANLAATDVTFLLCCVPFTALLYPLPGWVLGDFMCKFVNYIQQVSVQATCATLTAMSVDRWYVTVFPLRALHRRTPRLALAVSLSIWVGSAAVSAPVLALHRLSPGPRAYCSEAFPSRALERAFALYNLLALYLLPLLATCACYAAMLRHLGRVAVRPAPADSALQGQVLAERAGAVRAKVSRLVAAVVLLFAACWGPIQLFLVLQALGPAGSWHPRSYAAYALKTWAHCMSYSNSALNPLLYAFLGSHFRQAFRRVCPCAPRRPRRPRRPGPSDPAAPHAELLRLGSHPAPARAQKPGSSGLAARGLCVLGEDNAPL
Chain of D(2) dopamine receptor (Homo sapiens) (P14416 whole entry, looked up): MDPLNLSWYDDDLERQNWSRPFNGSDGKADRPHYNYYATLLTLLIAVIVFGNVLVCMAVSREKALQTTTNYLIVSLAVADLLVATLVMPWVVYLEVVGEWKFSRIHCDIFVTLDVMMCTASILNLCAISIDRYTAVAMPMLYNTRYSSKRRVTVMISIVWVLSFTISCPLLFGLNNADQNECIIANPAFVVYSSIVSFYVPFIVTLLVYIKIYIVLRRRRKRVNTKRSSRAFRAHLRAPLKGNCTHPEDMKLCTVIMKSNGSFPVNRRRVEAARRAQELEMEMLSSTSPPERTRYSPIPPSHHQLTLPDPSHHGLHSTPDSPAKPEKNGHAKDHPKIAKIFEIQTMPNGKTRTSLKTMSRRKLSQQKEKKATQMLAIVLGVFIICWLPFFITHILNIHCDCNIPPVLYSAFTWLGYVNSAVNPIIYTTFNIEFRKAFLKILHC
Chain of Beta-2 adrenergic receptor (Homo sapiens) (P07550 whole entry, looked up): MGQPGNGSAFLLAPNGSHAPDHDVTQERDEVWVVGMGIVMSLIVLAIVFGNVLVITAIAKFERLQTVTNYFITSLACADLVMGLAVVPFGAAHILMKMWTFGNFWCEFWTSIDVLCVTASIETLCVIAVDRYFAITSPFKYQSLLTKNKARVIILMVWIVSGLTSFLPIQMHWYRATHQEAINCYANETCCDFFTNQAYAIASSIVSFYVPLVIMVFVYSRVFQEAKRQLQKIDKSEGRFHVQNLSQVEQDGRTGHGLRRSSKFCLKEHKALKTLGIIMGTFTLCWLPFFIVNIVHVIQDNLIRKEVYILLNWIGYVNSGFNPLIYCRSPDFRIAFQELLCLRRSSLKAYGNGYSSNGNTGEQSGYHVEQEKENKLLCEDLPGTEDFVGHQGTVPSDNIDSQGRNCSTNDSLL

CN1CCC[C@@H]1CCO[C@](C)(c1ccccc1)c1ccc(Cl)cc1
inactive: Potency [1] | Potency [2] | Potency [3] | Potency [4] | Potency [5] | Potency [6] | Potency [7] | Potency [8] | Potency [9]

O=C(C(=O)c1ccc(Br)cc1)c1ccc(Br)cc1
inactive: activity change [1] 0.0439% [at 11.8 µM, stronger effect = higher value] | activation [2] 0.431% [at 15.8 µM] | activation [3] -0.382% [at 11.8 µM] | activation [4] -9.98% [at 13.5 µM] | activation [5] -6.75% [at 13.6 µM] | activity change, negative = cytotoxicity [6] -13.3% [at 13.5 µM] | activity change, negative = cytotoxicity [8] -2.62% [at 13.5 µM] | activation [10] 2.38% [at 15.9 µM] | activity, negative = inhibition [11] 5.04% [at 12.6 µM] | activation [12] -0.452% [at 15.8 µM] | activation [13] -0.367% [at 19 µM] | activity change, negative = inhibition [14] -9.38% [at 18.9 µM] | activation [9] -0.026% [at 19 µM]

COc1cc(C)nc(-n2nc(C)cc2OC)n1
inactive: Potency [1] | Potency [2] | Potency [3] | Potency [4] | Potency [5] | Potency [6] | Potency [15] | Potency [16] | Potency [10] | Potency [11] | Potency [12] | Potency [13] | Potency [17] | Potency [18]

O=C(O)CCCCCCCCCCCBr
inactive: Potency [1] | Potency [2] | Potency [3] | Potency [4] | Potency [5] | Potency [7] | Potency [8] | Potency [10] | Potency [12] | Potency [17] | Potency [9] | Potency [18]

CN(C)CCCN1c2ccccc2Sc2ccc(Cl)cc21
inactive: Potency [1] | Potency [2] | Potency [3] | Potency [4] | Potency [5] | Potency [6] | Potency [7] | Potency [17] | Potency [9]

CCC(C)Nc1ccc(NC(C)CC)cc1 (stereo unspecified)
active: Potency [6] 2.08 µM | Potency [7] 4.66 µM | Potency [8] 10.4 µM | Potency [11] 9.6 µM
inactive: Potency [1] | Potency [2] | Potency [3] | Potency [4] | Potency [5] | Potency [15] | Potency [16] | Potency [12]

O=c1[nH]nc(-c2ccc([N+](=O)[O-])o2)o1
inactive: Potency [1] | Potency [2] | Potency [3] | Potency [4] | Potency [5] | Potency [6] | Potency [8] | Potency [15] | Potency [16] | Potency [10] | Potency [11] | Potency [12] | Potency [17] | Potency [9] | Potency [18]

CC(=O)c1c(C)c([N+](=O)[O-])c(C(C)(C)C)c([N+](=O)[O-])c1C
inactive: Potency [1] | Potency [2] | Potency [3] | Potency [4] | Potency [5] | Potency [6] | Potency [7] | Potency [8] | Potency [15] | Potency [16] | Potency [11] | Potency [12] | Potency [14] | Potency [17] | Potency [19] | Potency [9] | Potency [18]
